Source: PubChem BioAssay (National Center for Advancing Translational Sciences (NCATS))
ATXN2 expr inh = ATXN2 expression inhibition; HEK-293 ATXN2-luciferase reporter, luminescence, 24 h; Potency, µM (highest dose often 57 µM), inactives show at the top dose activity change, negative = inhibition, most hits filed as inhibitors; actives 0.72% (n = 360,000); AID 1745845; further: potency means the concentration at half of the fitted maximal effect; on the % scale 0 is the no-effect control and ±100 the full control effect; nearly all actives have a fitted effect of over 55% in size
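qHTS (up to 57 uM final) was run with 24 h compound exposure of reporter cells at 37 °C. Each well was multiplexed: SteadyGlo luminescence measured ATXN2-luciferase expression after a fluorogenic Gly-Phe-AFC viability readout (25 uM final).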
ATXN viability = viability counter-screen for ATXN expression inhibitors | S2 cells (HEK-293 line with an ATXN2-luciferase reporter) viability, CellTiter-Fluor protease fluorescence, 24 h | Potency, µM (series often up to 56.7 µM), actives largely listed as cytotoxic | actives 0.49% (n = 400,000); further: potency means the concentration at half of the fitted maximal effect; nearly all actives have a fitted effect of over 40% in size
MCF10A rerep = inducers of DNA re-replication in MCF 10A breast cells. MCF 10A DNA re-replication, Hoechst nuclear intensity, 48 h. actives 2.9% (n = 350,000). Potency, µM (doses to about 46.1 µM), inactives show top-dose activity, positive = re-replication, most hits filed as activators; further: potency means the concentration at half of the fitted maximal effect; % of control where 0% means no effect; nearly all actives have a fitted effect of over 50% in size
IL-1B inflam inh = inhibitors of inflammasome signaling (IL-1 beta secretion); THP-1 LPS/ATP IL-1B secretion, AlphaLISA, 16 h; hits give low values; activity change, % at 57.5 µM; actives 4.7% (n = 360,000); AID 743279; in the data active means activity change below about -50%; inconclusive means mostly about -30% to -49%; further: on the % scale 0 is the no-effect control and ±100 the full control effect
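Secreted IL-1B measured by AlphaLISA bead assay after 16 h compound exposure of THP-1 cells; compounds (final up to 57.5 uM) added 1 h before LPS (250 ng/mL) and ATP (1.25 mM) stimulation; lower signal means less secretion.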
PINK1 modulator = changes PINK1 expression | Potency, µM (doses to about 76.6 µM), inactives show at the top dose activation (PINK1 increase), actives largely listed as activators | actives 0.2% (n = 410,000) | PINK1 immunofluorescence, high-content cytometry, 24 h; active means well fitted activation curve with a large enough effect; inconclusive means small, poorly fitted or top-dose-only effect; cell line not stated here; further: potency means the concentration at half of the fitted maximal effect; % of control where 0% means no effect; nearly all actives have a fitted effect of over 65% in size
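Readout is PINK1 immunofluorescence, quantified alongside mitochondrial, cell and nuclear markers by laser-scanning microplate cytometry. Cells from a stable line were exposed to compound titrations (5 concentrations) for 24 hours, with CCCP controls.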
SW480 rerep = inducers of DNA re-replication in SW480 colon cancer cells | SW480 DNA re-replication, Hoechst DNA content imaging, 48 h | Potency, µM (series often up to 46.1 µM), without a hit: top-dose re-replication activation, most hits filed as activators | actives 1.8% (n = 340,000); further: potency means the concentration at half of the fitted maximal effect; % of control where 0% means no effect; nearly all actives have a fitted effect of over 55% in size
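250 cells/well; 23 nL cpd via pin tool; 48 hr, 37 C, 5% CO2; Hoechst 40 min; imager read of total nuclear intensity, ex 405/em 500-530 nm.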
Starred values were filed as active, the others as inactive; i = inactive; u = inconclusive; x = no result given; [ ] = dose if it differs, or a comment. A selection: hits, their analogues and other compounds. The true share with any hit is near 7.1%. Unless noted, the call rests on the fitted dose curve; in most records, active means well fitted curve in the direction sought with a large enough effect; inconclusive means small, poorly fitted or top-dose-only effect, or another doubt; inactive means no such curve, though single readings can be large; an effect the other way counts as inactive or inconclusive.

SMILES	ATXN2 expr inh	ATXN viability	MCF10A rerep	IL-1B inflam inh	PINK1 modulator	SW480 rerep
COc1ccc(CCN(C)C(=O)CSc2ncnc3sccc23)cc1OC	1%	i	4%	19	0%	-5%
Cc1ccc(C(=O)c2cn(Cc3cccc(C)c3)c3nc(C)ccc3c2=O)cc1	-21%	i	x	x	9%	x
COc1ccccc1NC1=C(N2CCCCC2)C(=O)c2ccccc2C1=O	u	u	3.3µM*	u	16%	4.6µM*
COCCCNC(=O)c1c(N)n(/N=C/c2cccnc2)c2nc3ccccc3nc12	9%	i	u	u	4%	u
Cc1ccc(/C=C/C(=O)Nc2sc3c(c2C#N)CCCC3)o1	0%	i	u	-21	2%	1.2µM*
C[C@@]12C[C@@]3(O)O[C@@H](O1)[C@]1(COC(=O)c4ccccc4)[C@@H]3C[C@@]12O[C@@H]1O[C@H](CO)[C@@H](O)[C@H](O)[C@@H]1O	5%	x	x	x	x	x
COc1ccc(Cn2c(C(=O)O)c(CNCCc3ccccc3Cl)c3ccc(C)cc32)cc1	u	18µM*	x	x	1%	x
COc1ccc(Br)cc1CN1CCCC(C(=O)N2CCCCCC2)C1 (centres undefined)	-20%	i	u	-57*	1%	-2%
O=C(NC1CC1)c1sc2cc(Cl)ccc2c1Cl	24%	i	6%	-6	-2%	-2%
COc1ccc(C=C2C=C(C(C)(C)C)C(=O)C(C(C)(C)C)=C2)cc1OC	u	i	21µM*	-96*	2%	u
CCOc1[nH]n(-c2ccccc2)c(=O)c1C=Nc1ccc(C)cc1	3%	i	-6%	-25	8%	1%
CC1CCN(S(=O)(=O)c2ccc3c(ccc(=O)n3CC(=O)NCc3ccc(Cl)cc3)c2)CC1	-32%	i	x	x	-4%	x
CC(=O)NC(c1ccc2ccccc2c1)c1ccc2cccnc2c1O (centres undefined)	2.8µM*	i	u	139	5%	u
CCOC(=O)c1nc(Nc2ccc(Nc3ccccc3)cc2)c2ccccc2n1	u	u	u	-65*	-1%	-4%
CN(C)c1ccc(N=Nc2ccc(S(N)(=O)=O)cc2)cc1	42%	i	0%	-24	6%	-1%
COc1ccc(/C=C/C(=O)C23CC4CC(CC(C4)C2)C3)cc1CN1CCOCC1	x	i	u	-189*	-1%	u
CCOC(=O)C1=C(C)NC(SC)=NC1c1ccc(OC)cc1 (centres undefined)	5%	i	16%	-50*	1%	-2%
C=CCc1cc(Cl)ccc1OCCCNC(C)C	-34%	x	14%	-59*	-2%	22%
CCOc1ccccc1C(=O)N(Cc1ccco1)Cc1ccccc1F	x	x	x	x	0%	x
COC(=O)[C@H](CCCN=C(N)N)NS(=O)(=O)c1ccc(C)cc1	1%	x	x	x	x	x
CN(C)/C=N/C(=S)Nc1ccc(Cl)c(Cl)c1	17%	i	9%	-91*	-1%	4%
O=C(NCc1ccco1)c1cc(S(=O)(=O)N2CCOCC2)c(Cl)cc1Cl	-16%	i	6%	3	1%	-6%
N#Cc1c(N2CCN(C(=O)c3ccccc3)CC2)nc(-c2ccccc2)c2c1CCCC2	-9%	i	u	u	8%	4%
Cc1cc(Nc2ccc([N+](=O)[O-])cc2)c2ccccc2n1	-36%	u	2.6µM*	-80*	11%	71%
CCCCn1c(Oc2cccc(C(=O)OC)c2)nc2c1c(=O)n(C)c(=O)n2C	5%	i	x	x	-1%	x
SMILES	ATXN2 expr inh	ATXN viability	MCF10A rerep	IL-1B inflam inh	PINK1 modulator	SW480 rerep
O=C(O)C1=NC(C(=O)O)CC(C=CN2c3cc(O)c(OC4OC(CO)C(O)C(O)C4O)cc3CC2C(=O)O)=C1 (centres undefined)	8%	x	x	x	x	x
CN1CCN(C(=O)c2ccc3c(=O)n(Cc4ccc5c(c4)OCO5)c(=S)[nH]c3c2)CC1	x	x	x	x	1%	x
COc1ccc(C(=O)Nc2c(-c3cccs3)c(=O)c3ccccc3n2C)cc1	-16%	u	17%	-82*	0%	26%
CN(C)CCCC(=O)c1ccc2c(c1)OCO2	-7%	i	-2%	-12	-1%	3%[9.22 µM]
CC(=O)Nc1cc(C(=O)N2CCN(c3ccccc3)CC2C)cc2ncn(CCc3ccccn3)c12 (centres undefined)	x	i	x	x	0%	x
CC(=O)Nc1ccc(Nc2nc(-c3sc(NC(C)=O)nc3C)cs2)cc1	-37%	u	u	-95*	4%	5%
O=C(CSc1nnc(-c2ccc(F)cc2)c2ccccc12)Nc1cccc(Cl)c1	7%	u	u	-95*	3%	4%
O=C(/C=C/c1ccc2c(c1)OCO2)Nc1nc(-c2ccc(F)cc2F)cs1	x	x	27%	x	x	0%
Cc1ccc(S(=O)(=O)N(Cc2ccccc2)c2ccccc2C(=O)N2CCCCC2)cc1	u	x	u	5	20%	18µM*
COc1ccc(S(=O)(=O)N2CCOCC2)cc1NC(=O)c1cc2c(s1)CCCC2	14%	i	-3%	14	7%	-4%
Oc1c(C(Nc2nccs2)c2ccc(C(F)(F)F)cc2)ccc2cccnc12 (centres undefined)	13µM*	i	u	-103*	3%	1.3µM*
Cc1cccc(N2CCN(C(=O)c3ccc4nc[nH]c4c3)CC2)c1C	-19%	u	20%	-18	-2%	u
CCc1ccc(NC(=O)c2ccc3c(c2)nnn3CC)cc1	20%	i	x	x	2%	x
COc1ccc(-c2noc(CCC(=O)NCc3cc(Br)ccc3OC)n2)cc1	-5%	i	3%	-90*	1%	11%
Cc1ccc(-c2cc(-c3ccccc3)nc(N/N=C/c3cccnc3)n2)cc1	-26%	i	9.2µM*	-18	3%[38.3 µM]	u
Cc1ccc2nc(-c3ccncc3)cc(-c3ccccc3)c2c1	-16%	i	u	u	5%[38.3 µM]	u
COc1ccc(-c2nsc(NC(=O)c3ccccc3Br)n2)cc1	x	x	x	x	4%	x
Cc1ccc(-c2cc(C(=O)NCCCN3CCCC3)c3ccccc3n2)cc1C	-39%	i	19%	-73*	-2%	0%
Cc1ccccc1-n1c(SC(C)C(N)=O)nnc1-c1cccnc1 (centres undefined)	-3%	i	19%	-13	10µM*	-4%
CCc1nc2c(OCc3ccc(Cl)cc3Cl)cccn2c1N(C)C(=O)C1CC1	u	18µM*	x	-12	1%	x
